Measured values published in PubChem BioAssay AID588453 (National Center for Advancing Translational Sciences (NCATS), 2011).
The campaign covered roughly 390,000 compounds. About 4,000 (1%) were called active. Roughly 4% stayed inconclusive and do not appear here. Calls come from the whole dose curve; as a rule, active = well fitted inhibition curve with a large enough effect; inconclusive = small, poorly fitted or top-dose-only effect; inactive = no such curve, though single readings can be large or run the other way. Shown is part of a subset that was picked to be rich in actives.

Target: Thioredoxin reductase 1, cytoplasmic (Rattus norvegicus) (UniProt O89049)
Experiment: qHTS Assay for Inhibitors of Mammalian Selenoprotein Thioredoxin Reductase 1 (TrxR1): qHTS; note: nearly all actives have a fitted effect of over 65% in size
Details: recombinant rTrxR1, NADPH fluorescence consumption, selenite substrate; series mostly up to 114 µM; activity change, negative = inhibition: at the top concentration
Method in brief: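 Rat TrxR1 (90 nM in the dispensed reagent) was pre-reduced with 400 uM NADPH for 5 min at room temperature, then incubated with compound for 15 min. After 400 uM selenite was added, NADPH fluorescence (Ex 340/Em 450 nm) was followed for 8 min.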
% is set by controls: 0 for no effect and ±100 for the full control effect; potency is the fitted concentration of half-maximal effect.

Chain of Thioredoxin reductase 1, cytoplasmic (Rattus norvegicus) (O89049 whole entry, looked up): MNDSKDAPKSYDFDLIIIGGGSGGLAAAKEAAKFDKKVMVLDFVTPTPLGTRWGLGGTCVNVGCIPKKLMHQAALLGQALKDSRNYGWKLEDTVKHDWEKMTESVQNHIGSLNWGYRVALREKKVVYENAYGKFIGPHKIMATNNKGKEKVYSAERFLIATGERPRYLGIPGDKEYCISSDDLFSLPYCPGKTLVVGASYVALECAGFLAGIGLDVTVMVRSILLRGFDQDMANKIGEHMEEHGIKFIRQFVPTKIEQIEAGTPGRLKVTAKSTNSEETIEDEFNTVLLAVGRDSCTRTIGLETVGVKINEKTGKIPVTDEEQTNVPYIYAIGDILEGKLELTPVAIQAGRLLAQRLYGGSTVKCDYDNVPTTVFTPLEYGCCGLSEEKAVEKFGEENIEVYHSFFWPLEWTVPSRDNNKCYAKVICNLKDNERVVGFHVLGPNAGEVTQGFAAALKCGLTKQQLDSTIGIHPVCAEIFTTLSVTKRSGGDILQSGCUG

Activity change, negative = inhibition, inactive:
Cc1ccc(C)n1-c1nnc(N2CCC(C(=O)NCc3ccc(F)cc3)CC2)s1 -27.1%
Cc1ccc(C)c(N2CCN(Cc3nnc(-c4ccccc4)o3)CC2)c1 16.7%
Cc1cc[n+](C2CCCCC2)cc1 16.9%
Cc1ccc2nc(COc3cccc(NC(=O)c4ccccc4Cl)c3)cc(=O)n2c1 8.09% [at 57.1 µM]
CCOc1ccc(NC(=O)Cn2c(=O)n(CCCC(=O)NCc3ccc4c(c3)OCO4)c(=O)c3ccccc32)cc1 14%
Cc1ccc(Nc2c(-c3ccc(Cl)cc3)nc3sccn23)c(C)c1 2.44%
O=C(NC(=S)Nc1ccc(Br)cc1F)C1CCCCC1 11% [at 57.1 µM]
CCc1cc2c(cc3c(=O)n(CC(=O)NCCc4ccc(OC)c(OC)c4)ncn32)s1 5.4%
Cc1nn(-c2ccc(N3CCCCC3)nn2)c(C)c1CCC(=O)NCc1ccc(F)cc1 15.3% [at 57.1 µM]
Cc1ccc(C)c(OCC(=O)Nc2sc3c(c2C#N)CCCC3)c1C -9.89%
CSc1ncc(Cl)c(C(=O)Nc2ccc(S(=O)(=O)N3CCCC(C)C3)cc2)n1 (stereo not given) 20.8%
O=C(CCSCc1ccccc1F)N1CCN(c2ccc(Cl)cc2)CC1 2.41% [at 57.1 µM]
Cc1nn2c3cc(N4CCOCC4)ccc3nc2c2ccccc12 -2.61%
Cn1nnnc1SCC(=O)Nc1sccc1C(N)=O 13.4% [at 11.4 µM]
CCOc1cccc(C(=O)Nc2nnc(S(=O)(=O)N(C)c3ccc(C)cc3)s2)c1 20.4%
Cc1nnc(SCC(=O)NNC(=O)c2ccc(Cl)cc2)n1CC1CCCO1 (stereo not given) 14.4% [at 57.1 µM]
CCN1CCc2nc3sc(C(=O)Nc4ccccc4OC(F)(F)F)c(N)c3cc2C1 -1.24%
COCOc1cc(O)c(C(=O)/C=C/c2ccc(OCOC)c(OCOC)c2)c(OCOC)c1 -3.29%
CNc1ccc(-c2nc(-c3ccco3)no2)cc1[N+](=O)[O-] 14.9%
Cn1c(=O)cc(OCC(=O)N2CCN(c3ccccc3)CC2)c2ccccc21 20.6%
CCOC(=O)C1=C(NC(=S)NC(=O)c2ccccc2)c2ccccc2CC1(C)C -24.4%
CCC1(C)CC(=O)c2c(ccc3oc(C(=O)Nc4ccc(C(C)=O)cc4)c(C)c23)O1 (stereo not given) 6.3%
Cc1ccc(C2C=C(c3ccc(Cl)cc3)Nc3nc(NC(=O)CCC(=O)O)nn32)cc1 (stereo not given) -15.9% [at 57.1 µM]
O=C(CNS(=O)(=O)c1cccs1)N1CCN(c2ccccc2Cl)CC1 18.1%
CCN(CC)/[N+]([O-])=N/OCOC(=O)Cc1c(C)n(C(=O)c2ccc(Cl)cc2)c2ccc(OC)cc12 13.3% [at 0.457 µM]
CCOC(=O)c1ccc(NC(=O)C2CC(=O)N(c3ccc(C(C)C)cc3)C2)cc1 (stereo not given) 10.9%
CN(C)c1ccc(/C=C/c2sc3ccccc3[n+]2CCCCBr)cc1 26%
CCOc1ccc(N2C(=O)CC(N(CCc3ccc(OC)c(OC)c3)C(=S)Nc3ccccc3)C2=O)cc1 (stereo not given) -11.6%
O=C(Nc1nc2ccc(F)cc2s1)c1nc(SCc2ccccc2F)ncc1Cl 17.6%
COc1ccc(-c2cc(-c3nc(-c4cc(OC)c(OC)c(OC)c4)no3)[nH]n2)c(OC)c1 16.3% [at 57.1 µM]
Cc1ccc(C)c(N2CCN(C(=O)Cc3c(C(=O)O)c(C)cn3C)CC2)c1 19.2% [at 57.1 µM]
CCN(CC)S(=O)(=O)c1nnc(NC(=O)COc2ccccc2Cl)s1 3.5%
CC(C)c1ccc(C2C(C(=O)c3ccco3)=C(O)C(=O)N2CC2CCCO2)cc1 (stereo not given) -3.52%
CCc1nn(CC(=O)Nc2cccc(C)c2C)c(=O)c2cc3sccc3n12 12.2%
CCOc1ccc(C(CC(=O)O)NC(=O)COc2ccccc2)cc1 (stereo not given) 1.01% [at 57.1 µM]
COc1ccc(CNC(=O)CS(=O)Cc2nc(-c3cccc(C)c3)oc2C)cc1 (stereo not given) -11.3%
COc1ccc(CN(Cc2ccccc2)C(=O)c2ccc(O)cc2)cc1COc1ccc(NC(C)=O)cc1 -8.02%
CCOC(=O)c1cnc2nc(SCc3ccccc3Cl)[nH]n2c1=O 16.8%
CCc1ccc(CNC(=O)c2cc3cc4ccc(OC)cc4nc3o2)cc1 19.9%
CCCc1nc2c([nH]1)C(c1cccnc1)C(C#N)=C(N)O2 (stereo not given) -0.372%

Potency, inactive:
Cc1cccc(-n2ncc(C(=O)N3CCN(c4ccc(Cl)cc4)CC3)c2C2CCN(C(=O)OC(C)(C)C)CC2)c1

Potency, active:
CC1CN(c2cc(=O)n(Cc3ccc(F)cc3)c(=O)[nH]2)CC(C)O1 (stereo not given) 10 µM
O=C(NC(=S)Nc1cccc(-c2ccc(CO)o2)c1)c1cccs1 39.8 µM
O=S(=O)(Nc1ccc2nc(-c3ccco3)[nH]c2c1)c1ccccc1 56.2 µM
COc1ccc(C(C[N+](=O)[O-])n2nc(C)cc2C)cc1 (stereo not given) 8.91 µM
CCN1CCN(C(c2cccnc2)c2cc(Cl)c3cccnc3c2O)CC1 (stereo not given) 4.47 µM
COc1ccc(/C=C/C(=O)c2cc(Br)ccc(=O)c2O)cc1 35.5 µM
O=C(CCN1CCc2ccccc2C(O)(c2ccccc2)C1)c1ccc2c(c1)OCCO2 (stereo not given) 0.708 µM
Cn1c(=O)c([N+](=O)[O-])c(Oc2ccccc2)c2ccccc21 2.24 µM
COc1ccc(N2C(=O)CC(N3CCC(C(N)=O)CC3)C2=O)cc1 (stereo not given) 50.1 µM
